Of roughly 8,800 targets only a part is listed; those with a hit were picked by preference. About 0.5% of all pairs of compound and target were hits. Values without a mark were called inactive.
Columns and labels:
Assay in all cases: log2 fold change, soluble protein after heating vs DMSO (PISA); higher = thermal stabilisation; K562 lysate, 10 uM; active = over 0.2 and 3.5 SD of the protein, either way, in both replicates (recomputed)
alvocidib = compound: CN1CC[C@H](c2c(O)cc(O)c3c(=O)cc(-c4ccccc4Cl)oc23)[C@H](O)C1 [alvocidib]
Outline: (§1)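 Quantification was by TMTpro 16plex LC-MS/MS with equalised channel sums, applied to the supernatant after 21,000xg for 90 min. Samples were crude K562 extract at 1 mg/mL protein in PBS pH 7.4 with 1 mM MgCl2, treated with 10 μM compound for 30 min, heated for 3 min across 48°C-58°C, pooled and brought to 0.5% NP-40 at 4°C. Values are log-two fold changes in thermal stability relative to solvent controls, from duplicates.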

Tubastatin A = compound: CN1CCc2c(c3ccccc3n2Cc2ccc(C(=O)NO)cc2)C1 [Tubastatin A]
Outline: as §1

[1] = compound: CNC(=O)C1=CC=CC=C1NC2=NC(=NC=C2Cl)NC3=C(C=C(C=C3)N4CCOCC4)OC
Outline: as §1

defactinib = compound: CNC(=O)c1ccc(Nc2ncc(C(F)(F)F)c(NCc3nccnc3N(C)S(C)(=O)=O)n2)cc1 [defactinib]
Outline: as §1

[2] = compound: CNc1nc(-c2ccc3c(N)n[nH]c3c2)cc(N2C[C@@H](C(=O)NC3CCCCC3)CC[C@H]2C)n1
Outline: as §1

encorafenib = compound: COC(=O)N[C@@H](C)CNc1nccc(-c2cn(C(C)C)nc2-c2cc(Cl)cc(NS(C)(=O)=O)c2F)n1 [encorafenib]
Outline: as §1

[3] = compound: COC(=O)[C@H](CCSC)NC(=O)C1=C(C=C(C=C1)NC[C@H](CS)N)C2=CC=CC=C2
Outline: as §1

alisertib = compound: COc1cc(Nc2ncc3c(n2)-c2ccc(Cl)cc2C(c2c(F)cccc2OC)=NC3)ccc1C(=O)O [alisertib]
Outline: as §1

[4] = compound: COc1cc2nc(-c3cc(F)ccc3O)nc(N[C@@H]3CNC[C@H]3C(C)(C)O)c2cc1OC
Outline: as §1

gefitinib = compound: COc1cc2ncnc(Nc3ccc(F)c(Cl)c3)c2cc1OCCCN1CCOCC1 [gefitinib]
Outline: as §1

Chain of UniProt Q7Z3J2 (Q7Z3J2 whole entry, looked up): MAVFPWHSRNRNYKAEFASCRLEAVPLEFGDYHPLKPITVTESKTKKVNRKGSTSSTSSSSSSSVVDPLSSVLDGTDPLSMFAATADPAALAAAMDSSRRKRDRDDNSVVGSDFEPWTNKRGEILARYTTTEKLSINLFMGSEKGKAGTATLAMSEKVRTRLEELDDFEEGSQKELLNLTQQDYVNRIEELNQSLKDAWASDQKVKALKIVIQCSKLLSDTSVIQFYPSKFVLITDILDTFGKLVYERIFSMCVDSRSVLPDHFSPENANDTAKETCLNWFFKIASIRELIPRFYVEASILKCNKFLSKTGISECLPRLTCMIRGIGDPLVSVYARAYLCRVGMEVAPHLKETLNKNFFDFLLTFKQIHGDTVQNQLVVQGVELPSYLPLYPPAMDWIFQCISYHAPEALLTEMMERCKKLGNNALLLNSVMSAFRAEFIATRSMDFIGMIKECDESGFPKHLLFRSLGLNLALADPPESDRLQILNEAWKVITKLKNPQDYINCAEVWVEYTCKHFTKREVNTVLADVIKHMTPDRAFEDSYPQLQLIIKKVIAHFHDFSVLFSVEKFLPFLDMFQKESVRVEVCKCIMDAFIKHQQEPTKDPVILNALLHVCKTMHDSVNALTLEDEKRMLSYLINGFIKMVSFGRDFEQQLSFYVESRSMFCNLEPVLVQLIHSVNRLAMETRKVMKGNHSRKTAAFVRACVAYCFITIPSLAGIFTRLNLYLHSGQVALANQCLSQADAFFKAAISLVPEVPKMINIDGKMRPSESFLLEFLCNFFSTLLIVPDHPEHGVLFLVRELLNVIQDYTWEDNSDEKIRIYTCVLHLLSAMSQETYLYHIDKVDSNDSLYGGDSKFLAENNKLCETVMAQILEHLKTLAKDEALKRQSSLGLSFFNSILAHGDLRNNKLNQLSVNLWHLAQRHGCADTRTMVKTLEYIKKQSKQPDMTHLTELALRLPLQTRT
Chain of UniProt Q9NNW5 (Q9NNW5 whole entry, looked up): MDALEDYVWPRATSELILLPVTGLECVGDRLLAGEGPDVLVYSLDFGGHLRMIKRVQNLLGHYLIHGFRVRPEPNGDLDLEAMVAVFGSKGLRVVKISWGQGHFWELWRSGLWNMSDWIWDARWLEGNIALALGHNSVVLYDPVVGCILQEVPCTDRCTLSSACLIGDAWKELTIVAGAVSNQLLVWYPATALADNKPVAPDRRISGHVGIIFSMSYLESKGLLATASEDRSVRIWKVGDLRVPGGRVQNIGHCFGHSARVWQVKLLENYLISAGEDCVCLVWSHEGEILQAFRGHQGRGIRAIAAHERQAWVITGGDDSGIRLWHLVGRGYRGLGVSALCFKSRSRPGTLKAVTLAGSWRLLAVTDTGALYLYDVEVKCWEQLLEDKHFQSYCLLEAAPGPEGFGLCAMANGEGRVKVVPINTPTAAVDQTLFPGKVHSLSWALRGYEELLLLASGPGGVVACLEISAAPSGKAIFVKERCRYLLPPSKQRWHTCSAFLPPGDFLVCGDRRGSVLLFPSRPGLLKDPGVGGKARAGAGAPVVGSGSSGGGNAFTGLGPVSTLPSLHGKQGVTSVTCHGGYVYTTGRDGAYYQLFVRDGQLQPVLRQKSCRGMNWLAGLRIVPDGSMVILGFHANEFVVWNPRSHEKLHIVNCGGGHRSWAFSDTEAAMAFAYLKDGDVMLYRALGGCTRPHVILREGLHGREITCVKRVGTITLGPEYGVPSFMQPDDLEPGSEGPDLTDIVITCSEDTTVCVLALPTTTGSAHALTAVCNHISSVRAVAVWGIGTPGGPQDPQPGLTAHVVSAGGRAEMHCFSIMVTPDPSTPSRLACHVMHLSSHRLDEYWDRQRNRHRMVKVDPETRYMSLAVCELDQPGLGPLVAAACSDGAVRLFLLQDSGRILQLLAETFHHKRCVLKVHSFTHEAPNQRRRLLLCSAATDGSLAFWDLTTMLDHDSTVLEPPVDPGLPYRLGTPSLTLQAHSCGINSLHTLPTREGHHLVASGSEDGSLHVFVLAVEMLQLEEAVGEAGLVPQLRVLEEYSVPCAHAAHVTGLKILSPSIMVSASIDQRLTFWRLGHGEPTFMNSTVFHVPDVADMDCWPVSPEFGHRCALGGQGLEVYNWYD
Chain of UniProt Q9UBK9 (Q9UBK9 whole entry, looked up): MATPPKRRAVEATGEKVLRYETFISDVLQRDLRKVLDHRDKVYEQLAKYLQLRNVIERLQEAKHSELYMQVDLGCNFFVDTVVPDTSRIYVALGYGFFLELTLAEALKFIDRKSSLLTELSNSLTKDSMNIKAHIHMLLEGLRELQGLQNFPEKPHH
Chain of UniProt O43592 (O43592 whole entry, looked up): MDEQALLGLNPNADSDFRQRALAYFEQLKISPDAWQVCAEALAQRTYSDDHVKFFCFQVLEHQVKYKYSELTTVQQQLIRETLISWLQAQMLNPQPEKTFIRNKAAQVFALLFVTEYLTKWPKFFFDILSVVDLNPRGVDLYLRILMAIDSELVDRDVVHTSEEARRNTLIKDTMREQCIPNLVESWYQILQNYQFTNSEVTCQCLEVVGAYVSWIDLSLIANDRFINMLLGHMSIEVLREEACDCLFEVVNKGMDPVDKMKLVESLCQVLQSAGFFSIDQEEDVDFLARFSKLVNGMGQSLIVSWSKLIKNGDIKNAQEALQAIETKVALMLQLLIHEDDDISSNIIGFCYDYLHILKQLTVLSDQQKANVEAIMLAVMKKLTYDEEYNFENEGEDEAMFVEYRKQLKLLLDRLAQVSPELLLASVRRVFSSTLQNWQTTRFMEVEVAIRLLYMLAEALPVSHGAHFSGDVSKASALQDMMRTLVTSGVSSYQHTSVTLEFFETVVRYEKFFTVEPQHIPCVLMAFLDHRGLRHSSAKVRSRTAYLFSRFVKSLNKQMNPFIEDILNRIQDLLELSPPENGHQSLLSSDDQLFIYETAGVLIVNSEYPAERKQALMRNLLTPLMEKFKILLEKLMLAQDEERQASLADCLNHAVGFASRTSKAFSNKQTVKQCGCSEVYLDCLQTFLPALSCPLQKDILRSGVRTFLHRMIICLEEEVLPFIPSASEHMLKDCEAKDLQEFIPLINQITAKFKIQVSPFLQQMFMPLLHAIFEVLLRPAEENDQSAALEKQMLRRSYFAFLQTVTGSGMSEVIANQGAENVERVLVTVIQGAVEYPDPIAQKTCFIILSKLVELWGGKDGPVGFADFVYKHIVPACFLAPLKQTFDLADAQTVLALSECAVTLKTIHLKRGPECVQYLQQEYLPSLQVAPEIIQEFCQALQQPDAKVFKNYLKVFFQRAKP
Chain of UniProt Q9H3U1 (Q9H3U1 whole entry, looked up): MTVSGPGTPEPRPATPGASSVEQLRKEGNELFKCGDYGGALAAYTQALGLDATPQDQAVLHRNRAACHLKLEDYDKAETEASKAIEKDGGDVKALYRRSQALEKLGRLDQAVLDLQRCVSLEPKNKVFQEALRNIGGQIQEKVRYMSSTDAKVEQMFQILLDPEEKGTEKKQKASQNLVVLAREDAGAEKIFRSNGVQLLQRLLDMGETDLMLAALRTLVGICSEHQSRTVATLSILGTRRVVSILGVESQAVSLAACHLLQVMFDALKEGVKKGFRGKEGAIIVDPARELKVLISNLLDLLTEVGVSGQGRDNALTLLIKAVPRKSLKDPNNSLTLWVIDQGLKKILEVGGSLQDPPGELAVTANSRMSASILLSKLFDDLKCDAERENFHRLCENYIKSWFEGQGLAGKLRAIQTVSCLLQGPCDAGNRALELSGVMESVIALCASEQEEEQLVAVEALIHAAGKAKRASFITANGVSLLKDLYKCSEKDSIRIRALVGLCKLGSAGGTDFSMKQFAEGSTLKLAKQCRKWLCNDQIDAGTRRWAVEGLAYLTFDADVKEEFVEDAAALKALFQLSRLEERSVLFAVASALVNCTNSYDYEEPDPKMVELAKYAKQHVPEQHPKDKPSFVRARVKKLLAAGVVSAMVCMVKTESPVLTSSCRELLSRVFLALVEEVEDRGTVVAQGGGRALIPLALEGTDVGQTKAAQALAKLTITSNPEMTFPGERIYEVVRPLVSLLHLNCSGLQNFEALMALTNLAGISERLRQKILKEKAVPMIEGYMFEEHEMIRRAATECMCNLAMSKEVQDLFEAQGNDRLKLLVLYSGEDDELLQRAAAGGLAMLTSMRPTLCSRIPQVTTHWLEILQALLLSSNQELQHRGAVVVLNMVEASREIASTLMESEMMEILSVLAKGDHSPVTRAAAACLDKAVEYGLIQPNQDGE
Chain of UniProt Q9Y6I4 (Q9Y6I4 whole entry, looked up): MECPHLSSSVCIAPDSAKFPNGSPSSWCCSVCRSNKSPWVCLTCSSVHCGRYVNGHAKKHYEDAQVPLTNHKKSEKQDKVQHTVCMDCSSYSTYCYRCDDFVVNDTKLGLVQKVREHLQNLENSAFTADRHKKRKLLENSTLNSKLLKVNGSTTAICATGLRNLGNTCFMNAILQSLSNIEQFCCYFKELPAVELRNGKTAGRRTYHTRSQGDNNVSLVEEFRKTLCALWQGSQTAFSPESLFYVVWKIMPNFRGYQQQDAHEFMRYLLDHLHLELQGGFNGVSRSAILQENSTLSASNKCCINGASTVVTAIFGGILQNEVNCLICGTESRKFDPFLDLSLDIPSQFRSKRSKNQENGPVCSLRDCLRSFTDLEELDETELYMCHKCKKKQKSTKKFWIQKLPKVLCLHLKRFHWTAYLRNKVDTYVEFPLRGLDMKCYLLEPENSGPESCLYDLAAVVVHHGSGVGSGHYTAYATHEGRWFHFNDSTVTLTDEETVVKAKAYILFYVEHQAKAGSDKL
Chain of UniProt Q99986 (Q99986 whole entry, looked up): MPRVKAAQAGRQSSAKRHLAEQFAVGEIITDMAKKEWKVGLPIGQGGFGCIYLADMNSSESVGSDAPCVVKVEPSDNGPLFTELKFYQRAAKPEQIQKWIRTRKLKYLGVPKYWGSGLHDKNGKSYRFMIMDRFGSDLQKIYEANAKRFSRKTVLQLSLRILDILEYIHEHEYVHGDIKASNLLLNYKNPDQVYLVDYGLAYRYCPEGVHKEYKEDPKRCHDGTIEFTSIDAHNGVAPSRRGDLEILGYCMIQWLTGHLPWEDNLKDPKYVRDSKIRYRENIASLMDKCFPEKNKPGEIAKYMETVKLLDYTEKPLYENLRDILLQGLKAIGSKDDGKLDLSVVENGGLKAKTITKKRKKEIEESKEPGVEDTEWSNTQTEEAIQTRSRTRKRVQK

| Target | log2 fold change (alvocidib) | log2 fold change (Tubastatin A) | log2 fold change [1] | log2 fold change (defactinib) | log2 fold change [2] | log2 fold change (encorafenib) | log2 fold change [3] | log2 fold change (alisertib) | log2 fold change [4] | log2 fold change (gefitinib) |
| --- | --- | --- | --- | --- | --- | --- | --- | --- | --- | --- |
| ZFPM1 (UniProt Q8IX07) | 0.014 | 0.024 | -0.022 | 0 | 0.007 | 0.072 | -0.009 | -0.011 | 0.018 | -0.006 |
| WDR62 isoform 4 (UniProt O43379) | 0.018 | -0.132 | 0.012 | -0.007 | 0.048 | 0.054 | -0.01 | 0.005 | 0.052 | 0.013 |
| WIPI2 (UniProt Q9Y4P8) | -0.036 | 0.005 | -0.007 | 0.036 | -0.051 | 0.029 | 0.049 | -0.033 | -0.012 | -0.027 |
| XPNPEP1 isoform 3 (UniProt Q9NQW7) | -0.018 | 0.011 | 0.029 | -0.001 | -0.045 | 0.001 | 0.613 (active) | -0.002 | 0.002 | 0.002 |
| WDR3 (UniProt Q9UNX4) | 0.008 | -0.099 | -0.013 | 0.031 | -0.048 | -0.008 | 0.046 | 0.03 | -0.007 | -0.01 |
| ZC3H11A (UniProt O75152) | 0.098 | -0.077 | 0.076 | -0.066 | -0.023 | 0.045 | 0.078 | 0.019 | 0.09 | 0.034 |
| ZHX1 (UniProt Q9UKY1) | -0.231 | -0.194 | 0 | 0.034 | 0.251 | 0.041 | 0.044 | 0.013 | 0.042 | 0.012 |
| XPOT (UniProt O43592) | 0.004 | -0.133 | -0.004 | 0.011 | -0.042 | 0.005 | -0.094 | 0 | 0.005 | 0.01 |
| VARS (UniProt P26640) | -0.003 | -0.086 | 0.002 | 0.025 | -0.008 | -0.008 | 0.16 | -0.02 | 0.003 | -0.006 |
| YES1 (UniProt P07947) | -0.065 | 0.171 | -0.003 | -0.228 | -0.094 | -0.009 | -0.024 | 0.049 | 0.087 | -0.13 |
| ZNF451 (UniProt Q9Y4E5) | -0.011 | -0.121 | 0.027 | 0 | -0.014 | -0.03 | 0.07 | 0.008 | -0.012 | -0.009 |
| WDR24 (UniProt Q96S15) | -0.001 | -0.096 | -0.032 | 0.053 | -0.054 | 0.022 | 0.125 | -0.02 | 0.021 | -0.008 |
| XAB2 (UniProt Q9HCS7) | -0.003 | -0.039 | 0.012 | 0.008 | 0.014 | -0.045 | 0.2 | -0.017 | 0.025 | 0.046 |
| VPS35L (UniProt Q7Z3J2) | 0 | -0.083 | 0.015 | 0.036 | -0.013 | 0.014 | 0.006 | -0.034 | -0.023 | -0.076 |
| WDR6 (UniProt Q9NNW5) | -0.009 | -0.077 | -0.004 | 0.003 | -0.011 | 0.015 | 0.031 | 0.005 | 0.016 | -0.013 |
| WDR20 isoform 7 (UniProt Q8TBZ3) | -0.041 | -0.035 | 0.02 | -0.049 | -0.13 | 0.078 | -0.114 | 0.175 | -0.002 | -0.149 |
| UNC45A (UniProt Q9H3U1) | -0.017 | -0.146 | 0 | 0.018 | -0.011 | -0.003 | 0.044 | 0.006 | 0.001 | -0.02 |
| ZZEF1 (UniProt O43149) | 0.005 | -0.025 | 0.017 | -0.022 | 0.017 | 0.022 | 0.065 | -0.022 | 0.007 | 0.008 |
| VRK1 (UniProt Q99986) | 0.385 (active) | -0.096 | 0.008 | -0.067 | 0.017 | -0.027 | 0.047 | -0.004 | -0.007 | -0.026 |
| ZMYND8 isoform 19 (UniProt Q9ULU4) | 0 | -0.091 | 0.017 | 0.104 | -0.052 | -0.002 | 0.065 | 0.022 | -0.046 | -0.023 |
| UXT isoform 2 (UniProt Q9UBK9) | -0.038 | 0.081 | 0.015 | 0.069 | 0.574 (active) | -0.081 | 0.025 | -0.041 | 0.038 | 0.04 |
| VRK2 (UniProt Q86Y07) | 0.503 (active) | -0.017 | 0.067 | 0.156 | -0.044 | -0.068 | 0.032 | -0.033 | 0.008 | -0.08 |
| VPS41 (UniProt P49754) | 0.068 | -0.128 | 0.03 | 0.006 | -0.055 | 0.019 | -0.072 | -0.043 | 0.006 | -0.004 |
| USP3 (UniProt Q9Y6I4) | 0.002 | -0.154 | -0.046 | 0.013 | -0.024 | 0.03 | 0.022 | -0.008 | 0.028 | -0.005 |
| VPS11 (UniProt Q9H270) | 0.039 | -0.113 | 0.023 | 0.022 | -0.026 | 0.016 | -0.096 | 0.002 | 0.019 | -0.007 |
| YLPM1 (UniProt P49750) | 0.061 | -0.041 | 0.01 | 0.041 | 0.131 | 0.049 | -0.09 | -0.033 | 0 | -0.086 |
| WDR45 isoform 2 (UniProt Q9Y484) | -0.065 | -0.067 | -0.001 | 0.013 | -0.059 | -0.042 | -0.051 | 0.021 | -0.008 | 0.037 |
| VTN (UniProt P04004) | -0.112 | -0.012 | -0.095 | 0.104 | -0.061 | 0.089 | -0.074 | -0.041 | 0.014 | 0.009 |
| VAMP2 (UniProt P63027) | 0.019 | 0.027 | 0.035 | 0.112 | -0.01 | 0.05 | -0.057 | 0.014 | 0.001 | 0.018 |
| XPO6 (UniProt Q96QU8) | -0.058 | -0.09 | -0.048 | -0.025 | -0.05 | -0.006 | 0.021 | 0.036 | 0.031 | 0.067 |

Source: the supplement of paper PMC10849652
